Reference: ChEMBL document CHEMBL3988442, “University of Dundee, Small-Polar-MMV Screening Library” (2021)
For some of these results: Results with a measured potency or affinity are listed apart.

Legend:
[1] = target: Protein translocase subunit SecA (Escherichia coli (strain K12)) (UniProt P10408); assay: Assay to Identify E. coli SecA ATPase Inhibitors; type: functional; set-up: scale not given: direction of the effect not stated beside the values; conditions: 30 µM
[2] = target: T1, Ubiquitin-activating enzyme e1, putative (Leishmania donovani (strain BPK282A1)) (UniProt E9BSI1); assay: Leishmania donovani Ubiquitin Activating Enzyme (LdE1); type: functional; set-up: scale not given: direction of the effect not stated beside the values; conditions: 30 µM
T1 sequence (whole entry): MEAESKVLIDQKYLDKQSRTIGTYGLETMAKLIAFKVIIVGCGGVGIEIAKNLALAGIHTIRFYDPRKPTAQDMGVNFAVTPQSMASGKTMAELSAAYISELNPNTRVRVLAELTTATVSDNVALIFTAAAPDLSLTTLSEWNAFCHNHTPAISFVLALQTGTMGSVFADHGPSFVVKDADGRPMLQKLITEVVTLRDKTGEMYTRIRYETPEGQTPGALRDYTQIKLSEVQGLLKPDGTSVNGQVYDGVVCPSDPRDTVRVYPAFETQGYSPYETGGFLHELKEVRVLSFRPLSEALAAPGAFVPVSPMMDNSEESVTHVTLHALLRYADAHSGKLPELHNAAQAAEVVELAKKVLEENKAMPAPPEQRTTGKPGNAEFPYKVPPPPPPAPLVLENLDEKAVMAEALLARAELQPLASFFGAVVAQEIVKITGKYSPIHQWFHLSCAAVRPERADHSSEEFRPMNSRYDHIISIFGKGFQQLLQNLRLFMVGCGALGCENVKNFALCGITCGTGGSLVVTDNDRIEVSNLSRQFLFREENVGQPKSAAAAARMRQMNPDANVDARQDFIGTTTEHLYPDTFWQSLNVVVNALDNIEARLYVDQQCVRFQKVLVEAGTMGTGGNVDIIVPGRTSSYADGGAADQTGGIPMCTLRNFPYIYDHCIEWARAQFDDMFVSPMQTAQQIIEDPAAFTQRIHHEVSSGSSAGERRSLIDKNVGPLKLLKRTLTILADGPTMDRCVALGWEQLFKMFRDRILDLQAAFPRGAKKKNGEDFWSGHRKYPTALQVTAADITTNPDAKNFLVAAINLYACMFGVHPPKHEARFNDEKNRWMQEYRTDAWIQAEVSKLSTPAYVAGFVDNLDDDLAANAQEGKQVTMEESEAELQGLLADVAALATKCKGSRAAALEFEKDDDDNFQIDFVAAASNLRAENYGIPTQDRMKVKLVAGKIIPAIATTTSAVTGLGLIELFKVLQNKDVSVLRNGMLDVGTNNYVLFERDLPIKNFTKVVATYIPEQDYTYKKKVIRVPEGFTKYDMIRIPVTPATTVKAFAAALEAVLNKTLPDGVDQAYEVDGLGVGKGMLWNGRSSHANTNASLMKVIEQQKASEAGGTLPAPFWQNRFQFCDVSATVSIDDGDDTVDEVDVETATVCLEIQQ

[3] = target: AMP-activated protein kinase, AMPK (Homo sapiens) (UniProt P54646+O43741+P54619+Q9UGJ0+Q9Y478+Q13131+Q9UGI9); assay: AMP-dependent Kinase enzyme assay. An in vitro enzyme assay that detects ADP turnover that is directly proportional to AMPK activity. This uses naive AMPK that is activated during the assay with MK-8722; type: functional; set-up: scale not given: direction of the effect not stated beside the values; conditions: 30 µM
[4] = target: Sialic acid-binding Ig-like lectin 9 (Homo sapiens) (UniProt Q9Y336); assay: Hs-Siglec9 ALPHAscreen SOP 20170721; set-up: scale not given: direction of the effect not stated beside the values; conditions: 10 µM
Chain of Sialic acid-binding Ig-like lectin 9 (Homo sapiens) (Q9Y336 whole entry): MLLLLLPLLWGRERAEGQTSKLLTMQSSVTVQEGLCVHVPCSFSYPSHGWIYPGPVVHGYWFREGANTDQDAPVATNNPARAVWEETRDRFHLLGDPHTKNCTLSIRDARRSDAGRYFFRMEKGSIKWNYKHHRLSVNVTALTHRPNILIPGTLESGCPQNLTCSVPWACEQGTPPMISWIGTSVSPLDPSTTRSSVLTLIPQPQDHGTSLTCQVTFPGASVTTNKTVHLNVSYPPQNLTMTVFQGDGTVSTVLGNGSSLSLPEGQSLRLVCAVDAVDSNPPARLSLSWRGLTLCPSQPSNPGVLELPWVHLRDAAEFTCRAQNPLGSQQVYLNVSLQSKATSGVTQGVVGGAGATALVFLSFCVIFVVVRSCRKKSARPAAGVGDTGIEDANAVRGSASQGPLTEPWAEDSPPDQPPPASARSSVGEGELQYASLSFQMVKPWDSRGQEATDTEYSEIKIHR

Trypanosoma cruzi = assay: Trypanosoma cruzi phosphomannomutase and mannose-1-phosphate guanylyltransferase assay; type: functional; set-up: scale not given: direction of the effect not stated beside the values; conditions: 10 µM
[5] = target: T2, Arginase-2, mitochondrial (Homo sapiens) (UniProt P78540); assay: in vitro enzyme assay to detect the production of urea directly proportional to the activity of Arginase II; type: functional; set-up: scale not given: in the data most compounds retested in dose-response had high values
T2 sequence (whole entry): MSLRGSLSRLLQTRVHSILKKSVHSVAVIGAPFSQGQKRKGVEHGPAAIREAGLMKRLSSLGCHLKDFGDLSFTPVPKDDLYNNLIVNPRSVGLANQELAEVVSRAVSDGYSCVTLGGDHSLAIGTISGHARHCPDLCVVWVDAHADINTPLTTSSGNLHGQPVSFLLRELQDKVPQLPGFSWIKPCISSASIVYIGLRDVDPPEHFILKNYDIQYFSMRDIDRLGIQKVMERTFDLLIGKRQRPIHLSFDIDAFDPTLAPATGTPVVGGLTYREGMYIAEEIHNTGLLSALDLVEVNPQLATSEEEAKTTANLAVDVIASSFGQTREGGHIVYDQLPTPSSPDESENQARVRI

[6] = target: T3, Proteasome subunit beta (Trypanosoma cruzi) (UniProt O96673); assay: Trypanosoma cruzi proteasome chymotrypsin-like activity (TcProtChymo) assay.; type: functional; set-up: scale not given: in the data most compounds retested in dose-response had high values; conditions: 9.37 µM
T3 sequence (whole entry): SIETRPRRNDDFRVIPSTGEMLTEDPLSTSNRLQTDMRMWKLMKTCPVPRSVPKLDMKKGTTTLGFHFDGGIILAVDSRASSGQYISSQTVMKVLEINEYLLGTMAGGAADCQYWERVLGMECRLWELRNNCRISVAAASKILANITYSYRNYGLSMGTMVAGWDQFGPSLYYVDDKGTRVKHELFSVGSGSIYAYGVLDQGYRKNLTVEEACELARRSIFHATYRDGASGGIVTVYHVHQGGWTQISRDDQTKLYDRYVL

Homo sapiens = organism: Homo sapiens; assay: To identify inhibition of the IFN signalling (Jak-Stat) pathway via expression of an eGFP reporter gene under the control of an IFN-stimulated response element (ISRE) containing MxA promoter.; type: functional; set-up: scale not given: direction of the effect not stated beside the values; conditions: 30 µM
[7] = target: T4, Tyrosyl-tRNA synthetase, putative (Trypanosoma cruzi (strain CL Brener)) (UniProt Q4DSP6); assay: Trypanosoma cruzi tyrosyl tRNA synthetase (TcYRS) _High Tyrosine SOP; type: functional; set-up: scale not given: in the data most compounds retested in dose-response had high values; conditions: 30 µM
T4 sequence (whole entry): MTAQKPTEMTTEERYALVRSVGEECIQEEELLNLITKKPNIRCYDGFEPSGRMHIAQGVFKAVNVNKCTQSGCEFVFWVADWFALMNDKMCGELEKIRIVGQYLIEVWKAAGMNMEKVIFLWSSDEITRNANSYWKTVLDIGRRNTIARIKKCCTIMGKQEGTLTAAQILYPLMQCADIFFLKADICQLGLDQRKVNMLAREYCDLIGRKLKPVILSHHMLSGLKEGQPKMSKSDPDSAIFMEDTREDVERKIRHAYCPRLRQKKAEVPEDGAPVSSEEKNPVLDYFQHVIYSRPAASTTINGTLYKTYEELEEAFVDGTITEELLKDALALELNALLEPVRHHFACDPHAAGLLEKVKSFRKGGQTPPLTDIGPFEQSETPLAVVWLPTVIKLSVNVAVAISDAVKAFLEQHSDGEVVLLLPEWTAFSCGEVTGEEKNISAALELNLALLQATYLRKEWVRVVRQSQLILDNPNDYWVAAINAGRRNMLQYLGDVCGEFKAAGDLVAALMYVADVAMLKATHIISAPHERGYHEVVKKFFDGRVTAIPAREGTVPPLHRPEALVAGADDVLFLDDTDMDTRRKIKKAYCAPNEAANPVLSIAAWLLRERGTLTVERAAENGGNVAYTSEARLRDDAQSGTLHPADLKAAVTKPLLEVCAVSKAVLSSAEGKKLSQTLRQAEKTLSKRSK

[8] = target: T4, Tyrosyl-tRNA synthetase, putative (Trypanosoma cruzi (strain CL Brener)); assay: Trypanosoma cruzi tyrosyl tRNA synthetase (TcYRS) SOP; type: functional; set-up: scale not given: direction of the effect not stated beside the values; conditions: 30 µM
[9] = target: Chromo domain-containing protein 1 (Saccharomyces cerevisiae (strain ATCC 204508 / S288c) (Baker's yeast)) (UniProt P32657); assay: ScCHD-1 Enzyme Inhibition Assay; type: functional; set-up: scale not given: in the data most compounds retested in dose-response had high values; conditions: 30 µM
Chain of Chromo domain-containing protein 1 (Saccharomyces cerevisiae (strain ATCC 204508 / S288c) (Baker's yeast)) (P32657 whole entry, the tested form may be a part): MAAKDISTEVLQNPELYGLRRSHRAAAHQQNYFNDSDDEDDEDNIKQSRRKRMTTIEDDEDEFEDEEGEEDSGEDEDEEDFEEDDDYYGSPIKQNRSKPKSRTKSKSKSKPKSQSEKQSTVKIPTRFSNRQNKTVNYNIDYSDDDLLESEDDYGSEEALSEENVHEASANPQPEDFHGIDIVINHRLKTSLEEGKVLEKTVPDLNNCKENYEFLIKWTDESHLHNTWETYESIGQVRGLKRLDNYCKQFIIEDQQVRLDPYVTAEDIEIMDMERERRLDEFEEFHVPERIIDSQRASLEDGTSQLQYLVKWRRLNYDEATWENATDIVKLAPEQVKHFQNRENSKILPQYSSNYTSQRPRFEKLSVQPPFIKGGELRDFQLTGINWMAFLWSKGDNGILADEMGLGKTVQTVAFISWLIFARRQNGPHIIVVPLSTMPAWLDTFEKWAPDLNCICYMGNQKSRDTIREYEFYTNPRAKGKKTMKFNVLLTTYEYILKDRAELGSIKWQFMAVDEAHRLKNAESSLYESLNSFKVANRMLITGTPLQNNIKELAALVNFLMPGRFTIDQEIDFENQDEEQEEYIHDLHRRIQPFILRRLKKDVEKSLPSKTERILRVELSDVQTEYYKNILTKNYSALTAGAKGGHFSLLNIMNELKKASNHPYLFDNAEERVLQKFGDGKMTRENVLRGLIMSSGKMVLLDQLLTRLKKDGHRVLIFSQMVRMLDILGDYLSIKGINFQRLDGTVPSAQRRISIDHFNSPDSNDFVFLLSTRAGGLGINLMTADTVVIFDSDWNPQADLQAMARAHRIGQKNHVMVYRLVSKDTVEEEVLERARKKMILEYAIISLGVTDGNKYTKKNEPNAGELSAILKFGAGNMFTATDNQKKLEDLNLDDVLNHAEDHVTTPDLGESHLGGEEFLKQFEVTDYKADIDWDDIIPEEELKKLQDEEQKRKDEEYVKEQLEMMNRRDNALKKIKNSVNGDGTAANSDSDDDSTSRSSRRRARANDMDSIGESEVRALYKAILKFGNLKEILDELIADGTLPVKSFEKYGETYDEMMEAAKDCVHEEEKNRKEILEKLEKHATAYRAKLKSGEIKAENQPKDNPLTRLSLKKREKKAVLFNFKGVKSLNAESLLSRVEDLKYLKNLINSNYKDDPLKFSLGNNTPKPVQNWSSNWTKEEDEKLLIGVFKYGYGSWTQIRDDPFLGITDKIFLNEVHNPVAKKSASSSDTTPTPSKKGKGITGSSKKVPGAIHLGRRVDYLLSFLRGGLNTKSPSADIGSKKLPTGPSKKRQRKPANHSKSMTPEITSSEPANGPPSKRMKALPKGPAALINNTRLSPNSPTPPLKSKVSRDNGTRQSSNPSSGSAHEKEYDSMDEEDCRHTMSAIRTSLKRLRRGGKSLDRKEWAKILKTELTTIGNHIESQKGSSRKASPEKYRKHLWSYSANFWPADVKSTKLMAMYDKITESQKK

[10] = target: T5, Methionyl-tRNA synthetase, putative (Leishmania donovani (strain BPK282A1)) (UniProt E9BF75); assay: Leishmania donovani Methionine tRNA synthetase (LdMetRS):v7. Dose response assay; type: functional; set-up: conc 80 nM, time 150 minutes
T5 sequence (whole entry): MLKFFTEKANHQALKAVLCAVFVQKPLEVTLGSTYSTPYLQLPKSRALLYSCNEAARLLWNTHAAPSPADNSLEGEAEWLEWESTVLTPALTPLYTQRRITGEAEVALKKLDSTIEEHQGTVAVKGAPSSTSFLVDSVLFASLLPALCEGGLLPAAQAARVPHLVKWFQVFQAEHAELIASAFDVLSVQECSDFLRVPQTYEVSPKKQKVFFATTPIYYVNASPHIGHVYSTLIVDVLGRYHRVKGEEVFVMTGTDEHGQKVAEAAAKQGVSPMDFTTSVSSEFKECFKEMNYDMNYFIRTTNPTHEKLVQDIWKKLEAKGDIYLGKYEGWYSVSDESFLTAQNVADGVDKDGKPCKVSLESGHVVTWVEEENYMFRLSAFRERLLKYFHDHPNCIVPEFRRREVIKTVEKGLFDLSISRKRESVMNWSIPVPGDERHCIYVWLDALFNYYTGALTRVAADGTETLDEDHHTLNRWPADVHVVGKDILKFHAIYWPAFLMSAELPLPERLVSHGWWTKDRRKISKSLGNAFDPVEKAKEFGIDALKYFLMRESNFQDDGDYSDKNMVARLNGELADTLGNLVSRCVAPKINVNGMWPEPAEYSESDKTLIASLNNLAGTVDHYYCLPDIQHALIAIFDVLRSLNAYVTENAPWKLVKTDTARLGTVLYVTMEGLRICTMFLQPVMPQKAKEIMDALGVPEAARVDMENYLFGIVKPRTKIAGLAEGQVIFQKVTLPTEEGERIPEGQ

Chain of Protein translocase subunit SecA (Escherichia coli (strain K12)) (P10408 whole entry): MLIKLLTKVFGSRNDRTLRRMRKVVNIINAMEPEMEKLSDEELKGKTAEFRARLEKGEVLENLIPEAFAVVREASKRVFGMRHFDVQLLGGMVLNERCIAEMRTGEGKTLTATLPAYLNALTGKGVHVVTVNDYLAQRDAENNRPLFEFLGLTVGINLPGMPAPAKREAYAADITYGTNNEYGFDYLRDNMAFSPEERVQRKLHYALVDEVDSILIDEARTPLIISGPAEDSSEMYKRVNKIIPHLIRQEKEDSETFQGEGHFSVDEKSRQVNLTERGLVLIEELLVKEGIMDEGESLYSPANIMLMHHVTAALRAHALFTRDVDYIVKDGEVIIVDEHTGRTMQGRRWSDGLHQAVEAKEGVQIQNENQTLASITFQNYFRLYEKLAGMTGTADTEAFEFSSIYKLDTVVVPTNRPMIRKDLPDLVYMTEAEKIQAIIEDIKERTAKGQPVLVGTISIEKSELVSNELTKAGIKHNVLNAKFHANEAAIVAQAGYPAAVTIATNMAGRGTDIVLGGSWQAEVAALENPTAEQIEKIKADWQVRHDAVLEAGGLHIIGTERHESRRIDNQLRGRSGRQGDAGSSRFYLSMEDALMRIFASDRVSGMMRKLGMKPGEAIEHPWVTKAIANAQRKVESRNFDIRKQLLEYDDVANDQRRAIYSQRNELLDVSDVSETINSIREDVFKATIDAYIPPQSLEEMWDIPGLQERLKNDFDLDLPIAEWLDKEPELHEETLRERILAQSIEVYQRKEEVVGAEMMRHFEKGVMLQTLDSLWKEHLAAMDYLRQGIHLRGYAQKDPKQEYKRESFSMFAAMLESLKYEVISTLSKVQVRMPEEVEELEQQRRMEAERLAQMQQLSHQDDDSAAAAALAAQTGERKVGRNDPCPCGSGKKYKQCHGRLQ

| SMILES | Percent Effect [1] [%] | Percent Effect [2] [%] | Percent Effect [3] [%] | Percent Effect [4] [%] | Percent Effect (Trypanosoma cruzi) [%] | Percent Effect ([5]; 30 µM) [%] | Percent Effect ([5]; 33.3 µM) [%] | Percent Effect [6] [%] | Percent Effect (Homo sapiens) [%] | Percent Effect [7] [%] | Percent Effect [8] [%] | Percent Effect [9] [%] | PXC50 ([10]; MAX_EFFECT 6.650831354) | PXC50 ([10]; MAX_EFFECT 11.79577465) | PXC50 ([10]; MAX_EFFECT 12.79373368) | PXC50 ([10]; MAX_EFFECT 13.05483029) |
| --- | --- | --- | --- | --- | --- | --- | --- | --- | --- | --- | --- | --- | --- | --- | --- | --- |
| COCCC(=O)N1CCC2(COCc3c(C)nc(NCC4CC4)nc32)C1 (configuration not stated) | -1.4 | 13.3 | 11.3 | 1.42 | -5.32 | 4.87 | -3.03 | 15.4 | 4.83 | 1.06 | 11.5 | -2.58 |  |  |  |  |
| CN(Cc1ccccn1)C1CC2(CCN(Cc3cccnc3)CC2)C1 | -7.24 | 13.3 | 5.22 | -6.34 | -10 | -2.7 | 0.233 | 9.6 | 10.9 | 4.25 | 11.5 | -7.41 |  |  |  |  |
| Cc1nnc(NCC2(c3ccccc3)CC2)c(C#N)c1C | -6.81 | 0 | -11.8 | 5.06 | -3.09 |  | 1.43 | 8.1 | 13 | -0.529 | 4.88 | -4.42 | < 4 | < 4 |  |  |
| O=C(NC1CCC1)[C@@H]1CCO[C@@H]2CCN(CCc3ccccc3)C[C@H]21 | -2.5 | 16.2 | -6.69 | -3.15 | 4.3 | 8.11 | 14.6 | 22.7 | 12 | 8.91 | 18.3 | -3.4 |  |  |  |  |
| CCn1cnnc1CNc1nc(C)nc2scc(CC(C)C)c12 |  |  | -1.1 |  |  |  |  |  |  |  |  |  |  |  | < 4 | < 4 |
